ROS inducer – ROS inducers in U2OS cancer cells, primary screen, cell-based, H2DCF-DA fluorescence | U2OS ROS induction | ROS induction (% of piperlongumine), % at 10 µM | 46,000 compounds, 2% hits | AID 624156, 2012; in the data active means ROS induction above about 79%, passing the limit was not always enough; inconclusive means no clear call, values can overlap the other calls
PD-1 reverse act – activators reversing PD-1 mediated T-cell inhibition, primary screen, luminescence, primary human CD4 T cells, PD-L1 beads; CellTiter-Glo 96 h; 29,000 tested, under 10 active; AID 2316, 2010; activation, % (no concentration beside the values); call rule not given here
YB-1 expr inh – inhibitors of YB-1 gene expression, primary screen, cell-based, fluorescence. U2OS, qRT-PCR YB-1 vs CDIP delta delta Cp, 16 h; hits give high values; zero = DMSO, each unit about twofold. delta delta Cp (YB-1 minus CDIP) (test concentration not listed). 30,000 compounds, 0.37% hits;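 active means delta delta Cp rounded down to an integer at or above 3, about 3 SD of DMSO wells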;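 further: higher means less YB-1 transcript or more CDIP transcript relative to DMSO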
Each line names hits and unclear results; the compound was inactive in the other large screens. Hits are enriched below; roughly 2.3% of the tested compounds scored in any of these assays.

C[C@@H]1CN([C@@H](C)CO)C(=O)c2cc(NC(=O)Nc3ccc(C(F)(F)F)cc3)ccc2O[C@H]1CN(C)C(=O)Nc1ccc(F)cc1	none (no result: PD-1 reverse act)
CCCCc1c(-c2ccc(O)cc2)[nH]c2nccnc12	YB-1 expr inh 3.3
C[C@H]1CN([C@@H](C)CO)C(=O)c2cccc(NC(=O)Nc3ccc4c(c3)OCO4)c2O[C@H]1CN(C)Cc1ccc(-c2ccccc2)cc1	ROS inducer 102
COc1cccc(NC(=O)CSc2nnc(-c3ccco3)n2-c2ccccc2)c1	none (no result: YB-1 expr inh)
COC(=O)C(CC#Cc1ccc2c(c1)[C@]1(C(=O)N2)[C@H](C(=O)NC[C@H](O)c2ccccc2)[C@H]2C(=O)O[C@H](c3ccccc3)[C@H](c3ccccc3)N2[C@@H]1c1ccccc1OCCO)C(=O)OC	ROS inducer 113.1 (no result: PD-1 reverse act)
COCCOC(=O)N1C(=O)[C@@]2(c3cc(C#CCC(C(=O)OC)C(=O)OC)ccc31)[C@H](C(=O)N1CCN(c3ncccn3)CC1)[C@H]1C(=O)O[C@H](c3ccccc3)[C@H](c3ccccc3)N1[C@@H]2c1ccccc1OCCO	ROS inducer 80 (no result: PD-1 reverse act)
CCOC(=O)c1oc2c(CN3CCN(C)CC3)c(O)ccc2c(=O)c1-c1ccc(OC)cc1	none (no result: PD-1 reverse act, YB-1 expr inh)
CCOC(=O)CN1C(=O)S/C(=C\c2ccccc2OCc2ccccc2F)C1=O	ROS inducer 103 (no result: PD-1 reverse act, YB-1 expr inh)
Cc1cccc(-c2nc3sc4c(c3c(=O)[nH]2)CCCC4)c1	none (no result: PD-1 reverse act, YB-1 expr inh)
CCCCc1c(-c2ccc(OC)cc2)[nH]c2nccnc12	none
COc1ccc(C)cc1NC(=O)CN(C)S(=O)(=O)c1ccccc1	none (no result: ROS inducer, YB-1 expr inh)
O=C(NC=Nc1cccnc1)C1COc2ccccc2O1 (stereo not given)	none (no result: PD-1 reverse act, YB-1 expr inh)
Cn1c(SCC(=O)Nc2sc3c(c2C#N)CCCC3)nnc1-c1ccc(Cl)cc1Cl	none (no result: YB-1 expr inh)
CC1CCCCN1S(=O)(=O)c1ccc(C(=O)O)cc1 (stereo not given)	none (no result: PD-1 reverse act, YB-1 expr inh)
O=C(O)CCC(=O)Nc1ccc(Cc2ccncc2)cc1	YB-1 expr inh 8.6
O=C(Oc1cccc(NC(=O)c2cccs2)c1)c1cccc(S(=O)(=O)N2CCOCC2)c1	none (no result: PD-1 reverse act, YB-1 expr inh)
COCCOC(=O)N1C(=O)[C@@]2(c3cc(C#CC4(O)CCCCCC4)ccc31)[C@H](C(=O)N1CCN(c3ncccn3)CC1)[C@H]1C(=O)O[C@H](c3ccccc3)[C@H](c3ccccc3)N1[C@@H]2c1ccccc1OCCO	ROS inducer 84 (no result: PD-1 reverse act)
CC(C)c1ccc(-c2csc3ncn(N)c(=O)c23)cc1	none (no result: PD-1 reverse act, YB-1 expr inh)
C[C@H]1CN([C@@H](C)CO)C(=O)c2cccc(NC(=O)Nc3ccccc3)c2O[C@@H]1CN(C)Cc1ccc(C(=O)Nc2ccccc2N)cc1	ROS inducer 144
COCCOC(=O)N1C(=O)[C@@]2(c3cc(C#CCC(C(=O)OC)C(=O)OC)ccc31)[C@H](C(N)=O)[C@H]1C(=O)O[C@H](c3ccccc3)[C@H](c3ccccc3)N1[C@@H]2c1ccc(OCCO)cc1	ROS inducer inconclusive (no result: PD-1 reverse act)
O=c1cc(N2CCOCC2)oc2c1ccc1ccccc12	none
C[C@@H]1CCCCO[C@@H](CN(C)C(=O)NC2CCCCC2)[C@@H](C)CN([C@H](C)CO)C(=O)c2cc(NC(=O)Nc3cccc4ccccc34)ccc2O1	ROS inducer 139
COc1cc([N+](=O)[O-])ccc1NC(=O)CCN1C(=O)C2C3C=CC(C4CC34)C2C1=O (stereo not given)	none (no result: YB-1 expr inh)
COc1ccc(-c2[nH]ncc2CN2CCC(c3ccccc3OC)CC2)cc1	none (no result: PD-1 reverse act, YB-1 expr inh)
O=C1C2CC=CCC2C(=O)N1Cc1ccccc1 (stereo not given)	none (no result: PD-1 reverse act, YB-1 expr inh)
Cc1ccc(S(=O)(=O)c2ccc(C)cc2)cc1	none
C[C@H](CO)N1C[C@H](C)[C@@H](CN(C)Cc2ccc(-c3ccccc3)cc2)Oc2ccc(NC(=O)C3CCCCC3)cc2C1=O	ROS inducer 103.6
N#CCSc1nc2c(sc3ccccc32)c(=O)n1C1CCCCC1	ROS inducer 157 (no result: PD-1 reverse act, YB-1 expr inh)
COC(=O)C(CC#Cc1ccc2c(c1)[C@]1(C(=O)N2)[C@H](c2ccccc2OCCO)N2[C@H](c3ccccc3)[C@H](c3ccccc3)OC(=O)[C@H]2[C@@H]1C(=O)N1CCc2cc(OC)c(OC)cc2C1)C(=O)OC	ROS inducer 174.9 (no result: PD-1 reverse act)
O=C1c2ccccc2C(=O)N1CN1CCCCC1	none (no result: PD-1 reverse act, YB-1 expr inh)
C[C@@H]1CCCCO[C@@H](CN(C)C(=O)Nc2cccc3ccccc23)[C@@H](C)CN([C@H](C)CO)C(=O)c2cc(NS(=O)(=O)c3ccc(F)cc3)ccc2O1	none (no result: PD-1 reverse act)
COc1ccc(S(=O)(=O)n2cc(-c3ccc(F)cc3)c(N)n2)c(OC)c1	none (no result: YB-1 expr inh)
COC(=O)C(CC#Cc1ccc2c(c1)[C@]1(C(=O)N2)[C@H](C(N)=O)[C@H]2C(=O)O[C@H](c3ccccc3)[C@H](c3ccccc3)N2[C@@H]1c1ccccc1OCCO)C(=O)OC	ROS inducer 142.3 (no result: PD-1 reverse act)
CCNC(=O)c1ccc2c(c1)sc1nc(-c3ccc(OC)cc3)cn12	none (no result: PD-1 reverse act, YB-1 expr inh)
CCn1c(C(=O)N2CCC(C(=O)NC3CCCCCC3)CC2)cc2sccc21	none (no result: PD-1 reverse act, YB-1 expr inh)
O=C(NO)c1cccc(C(=O)N/N=C/c2cccc(Br)c2)c1	none (no result: PD-1 reverse act)
C[C@H](CO)N1C[C@H](C)[C@H](CN(C)S(=O)(=O)c2ccccc2)Oc2c(NC(=O)c3cnccn3)cccc2C1=O	none
CN(C)c1nc(Cl)nc(N(C#N)CN2C(=O)c3ccccc3C2=O)n1	ROS inducer 168
CN1CCN(C(=O)CSc2c(-c3ccccc3)c3cc(Cl)ccc3[nH]c2=O)CC1	none (no result: PD-1 reverse act, YB-1 expr inh)
CCCCN(Cc1cc2cccc(C)c2[nH]c1=O)S(=O)(=O)c1ccccc1	none (no result: PD-1 reverse act, YB-1 expr inh)
CC(C)NC(=O)Nc1ccc2c(c1)C(=O)N([C@H](C)CO)C[C@H](C)[C@H](CN(C)C(=O)Cc1ccccc1)OCCCC[C@@H](C)O2	none
O=C1N(CCS(=O)(=O)c2ccccc2)c2ccccc2[C@H]2OC(c3ccc(OCCCO)cc3)=N[C@@]12CCS(=O)(=O)c1ccccc1	none (no result: PD-1 reverse act)
COc1ccc(NC(=O)c2ccc3c(c2)OCCO3)cc1	none (no result: PD-1 reverse act, YB-1 expr inh)
O=C(NCCC(c1ccccc1)c1ccccc1)c1cc2ccccc2c(=O)o1	ROS inducer 154
COc1ccccc1CC(=O)Nc1cc([N+](=O)[O-])ccc1OC	none (no result: YB-1 expr inh)
C[C@@H]1CN([C@@H](C)CO)C(=O)c2cc(NC(=O)Nc3ccc4c(c3)OCO4)ccc2O[C@H]1CN(C)Cc1ccc(C(F)(F)F)cc1	none
CCCCn1c(SCC(=O)NC2CCCC2)nc2c(sc3ccccc32)c1=O	none (no result: PD-1 reverse act, YB-1 expr inh)
O=C(C1CCCO1)N1N=C(c2c(-c3ccccc3)c3cc(Cl)ccc3[nH]c2=O)CC1c1ccco1 (stereo not given)	ROS inducer 178 (no result: YB-1 expr inh)
Cc1cccc(OCCn2c(-c3cccc(C)c3)nc3ccccc32)c1	none (no result: PD-1 reverse act, YB-1 expr inh)
O=C(Nc1ccc(I)cc1C(=O)NCCN1CCOCC1)c1cccnc1	none (no result: YB-1 expr inh)
Cc1sc2ncnc(SCC(=O)c3cc(Cl)sc3Cl)c2c1C	ROS inducer inconclusive (no result: YB-1 expr inh)
COCCOC(=O)N1C(=O)[C@@]2(c3cc(C#CCCO)ccc31)[C@H](C(=O)NC[C@H](O)c1ccccc1)[C@H]1C(=O)O[C@H](c3ccccc3)[C@H](c3ccccc3)N1[C@@H]2c1ccccc1OCCO	none (no result: PD-1 reverse act)
CC(C)C[C@H]1C(=O)N2CCC[C@H]2[C@]2(O)O[C@](NC(=O)[C@@H]3C=C4c5cccc6[nH]c(Br)c(c56)C[C@H]4N(C)C3)(C(C)C)C(=O)N12	ROS inducer 107 (no result: PD-1 reverse act)
O=C1N(CCS(=O)(=O)c2ccccc2)Cc2ccccc2[C@@H]2OC(c3ccc(OCCCO)cc3)=N[C@]12CCS(=O)(=O)c1ccccc1	ROS inducer 96 (no result: PD-1 reverse act)
COc1ccc(CCNC(=O)COc2ccc3c(=O)c(-c4ccccc4)coc3c2)cc1OC	none (no result: PD-1 reverse act, YB-1 expr inh)
COc1ccc(C2=NN(C(=O)c3cccs3)C(c3cc4ccccc4nc3Cl)C2)cc1 (stereo not given)	none (no result: PD-1 reverse act, YB-1 expr inh)
Cc1ccccc1C(=O)NC(=S)Nc1ccc(-c2nc3ccccc3o2)cc1	none (no result: PD-1 reverse act, YB-1 expr inh)
C[C@@H]1CN([C@H](C)CO)C(=O)Cc2cc(NS(=O)(=O)c3ccc(F)cc3)ccc2O[C@@H]1CN(C)Cc1ccc(-c2ccccc2)cc1	ROS inducer 107
COCCOC(=O)N1C(=O)[C@@]2(c3cc(C#Cc4ccc(OC)cc4)ccc31)[C@H](c1ccccc1OCCO)N1[C@H](c3ccccc3)[C@H](c3ccccc3)OC(=O)[C@H]1[C@@H]2C(=O)N1CCN(c2ncccn2)CC1	none (no result: PD-1 reverse act)
O=C(CSc1nc2c(sc3ccccc32)c(=O)n1CC1CCCO1)c1ccccc1 (stereo not given)	ROS inducer 112 (no result: PD-1 reverse act, YB-1 expr inh)
C/C1=C/CC/C(CO)=C\[C@H]2OC(=O)C(CN3CCCC3C(=O)O)[C@@H]2[C@@H](OC(=O)C(C)CO)C1 (stereo not given in full)	ROS inducer 132 (no result: PD-1 reverse act)
O=C(CC(C(=O)N1CCc2ccccc21)C(=O)N1CCc2ccccc21)c1ccccc1	none
Cc1c(-c2ccccc2)nc2sc3c(c2c1N)CCCC3	ROS inducer 92 (no result: PD-1 reverse act, YB-1 expr inh)
